In PubChem BioAssay (EPA / NIEHS):
Where a structure was tested more than once in an assay, its records may differ in their call. Active and inactive are the calls of the source. How the source made its calls: active means hit-call score of the fitted dose curve at least 0.9, where 1 is the maximum; inactive means score below 0.9.

Legend:
CD69, CD69 (gene 969) = assay: BSK_IMphg_CD69: BioMAP Diversity Plus: IMphg Assay for CD69 Biomarker Activity (AID 2284257); conditions: primary human endothelial cells with macrophages
Summary of the method: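 Readout is ELISA for CD69 in primary human venular endothelial cell/macrophage co-culture, taken at 24 h post-dosing. SRB staining of parallel cultures gauged overt cytotoxicity; signal increase versus DMSO defined activity.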

[1] = read-out: Eotaxin 3, CCL26 (gene 10344); assay: BSK_BF4T_Eotaxin3: BioMAP Diversity Plus: BF4T Assay for Eotaxin 3 Biomarker Activity (AID 2284258); conditions: primary human bronchial epithelial cells with fibroblasts
Summary of the method: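 ELISA measurement of Eotaxin-3 after 24 h chemical exposure in a bronchial epithelial/dermal fibroblast co-culture, with DMSO as baseline. Parallel SRB staining (0.1% SRB after 10% TCA fixation, 560 nm) flagged overt cytotoxicity.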

[2] = read-out: Monocyte Chemoattractant Protein-1 (MCP1), CCL2 (gene 6347); assay: BSK_BF4T_MCP1: BioMAP Diversity Plus: BF4T Assay for Monocyte Chemoattractant Protein-1 (MCP1) Biomarker Activity (AID 2284259); conditions: primary human bronchial epithelial cells with fibroblasts
Summary of the method: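 MCP-1 ELISA readout taken 24 h after dosing in the BF4T system (bronchial epithelial cells plus dermal fibroblasts). Parallel SRB total-protein staining flagged cytotoxicity; DMSO served as baseline, positive fitting direction.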

[3] = read-out: Intercellular Adhesion Molecule 1 (ICAM1), ICAM1 (gene 3383); assay: BSK_BF4T_ICAM1: BioMAP Diversity Plus: BF4T Assay for Intercellular Adhesion Molecule 1 (ICAM1) Biomarker Activity (AID 2284260); conditions: primary human bronchial epithelial cells with fibroblasts
Summary of the method: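 ICAM-1 levels measured by ELISA after 24 h chemical treatment of bronchial epithelial cell/dermal fibroblast co-cultures, read against DMSO baseline. Overt cytotoxicity checked in parallel cultures by sulforhodamine B staining.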

[4] = read-out: Interleukin-8 (IL8), CXCL8 (gene 3576); assay: BSK_MyoF_IL8: BioMAP Diversity Plus: MyoF Assay for Interleukin-8 (IL8) Biomarker Activity (AID 2284261); conditions: primary human lung fibroblasts
Summary of the method: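 Human lung fibroblast (MyoF system) cultures dosed for 24 h, then IL-8 measured by ELISA. Response taken relative to DMSO; parallel SRB total-protein staining for cytotoxicity.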

CD90, THY1 (gene 7070) = assay: BSK_BF4T_CD90: BioMAP Diversity Plus: BF4T Assay for CD90 Biomarker Activity (AID 2284262); conditions: primary human bronchial epithelial cells with fibroblasts
Summary of the method: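 CD90 levels by ELISA after 24 h treatment of human bronchial epithelial cell/dermal fibroblast cultures, analysed versus DMSO. Overt cytotoxicity checked in parallel cultures by sulforhodamine B staining.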

[5] = read-out: Interleukin-8 (IL8), CXCL8 (gene 3576); assay: BSK_BF4T_IL8: BioMAP Diversity Plus: BF4T Assay for Interleukin-8 (IL8) Biomarker Activity (AID 2284263); conditions: primary human bronchial epithelial cells with fibroblasts
Summary of the method: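 Human bronchial epithelial cells with dermal fibroblasts co-culture; IL-8 measured by ELISA 24 hours after dosing, fitted vs DMSO. Cytotoxicity tracked in parallel cultures by SRB total-protein staining.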

[6] = read-out: Interleukin-1 alpha (IL1a), IL1A (gene 3552); assay: BSK_BF4T_IL1a: BioMAP Diversity Plus: BF4T Assay for Interleukin-1 alpha (IL1a) Biomarker Activity (AID 2284264); conditions: primary human bronchial epithelial cells with fibroblasts
Summary of the method: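 ELISA read-out of IL-1α from bronchial epithelial cell/dermal fibroblast co-cultures 24 h after compound addition. Increases scored against DMSO negative control. Cytotoxicity monitored by sulforhodamine B staining of parallel cultures.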

Decorin, DCN (gene 1634) = assay: BSK_MyoF_Decorin: BioMAP Diversity Plus: MyoF Assay for Decorin Biomarker Activity (AID 2284265); conditions: primary human lung fibroblasts
Summary of the method: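 Human lung fibroblast cultures were dosed for 24 h, and decorin was then measured by ELISA. Parallel cultures were stained with sulforhodamine B for total protein as a cytotoxicity check. Gain of signal was fitted relative to DMSO.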

KRT18 (gene 3875) = assay: BSK_BF4T_Keratin818: BioMAP Diversity Plus: BF4T Assay for Keratin 818 Biomarker Activity (AID 2284266); conditions: primary human bronchial epithelial cells with fibroblasts
Summary of the method: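 Keratin 8/18 levels quantified by ELISA after 24 h chemical treatment of bronchial epithelial cell/dermal fibroblast co-cultures, fitted in positive direction relative to DMSO. Parallel SRB staining tracks overt cytotoxicity.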

[7] = BSK_MyoF_SRB: Viability Assessment in the BioMAP Diversity Plus: MyoF Assay (AID 2284267); conditions: primary human lung fibroblasts;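 further: total protein by SRB absorbance in parallel cultures as cytotoxicity measure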
Summary of the method: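 Lung fibroblast cultures, 24 h post-dose; fix 10% TCA, stain 0.1% SRB, read 560 nm. Signal = total protein as cytotoxicity measure; fitted relative to DMSO negative control.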

[8] = read-out: Matrix Metallopeptidase 1 (MMP1), MMP1 (gene 4312); assay: BSK_MyoF_MMP1: BioMAP Diversity Plus: MyoF Assay for Matrix Metallopeptidase 1 (MMP1) Biomarker Activity (AID 2284268); conditions: primary human lung fibroblasts
Summary of the method: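 Human lung fibroblast primary cells; MMP1 measured by ELISA 24 h after dosing, fitted in the positive direction relative to DMSO. Parallel SRB staining (0.1%, after 10% TCA fixation, 560 nm) assesses overt cytotoxicity.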

[9] = read-out: TIMP metallopeptidase inhibitor 1 (TIMP1), TIMP1 (gene 7076); assay: BSK_MyoF_TIMP1: BioMAP Diversity Plus: MyoF Assay for TIMP metallopeptidase inhibitor 1 (TIMP1) Biomarker Activity (AID 2284269); conditions: primary human lung fibroblasts
Summary of the method: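 ELISA read-out of TIMP-1 from primary human lung fibroblast cultures 24 h after compound dosing; gain of signal relative to DMSO vehicle baseline defines activity.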

[10] = read-out: Matrix Metallopeptidase 1 (MMP1), MMP1 (gene 4312); assay: BSK_BF4T_MMP1: BioMAP Diversity Plus: BF4T Assay for Matrix Metallopeptidase 1 (MMP1) Biomarker Activity (AID 2284270); conditions: primary human bronchial epithelial cells with fibroblasts
Summary of the method: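 MMP-1 quantified by ELISA in primary human bronchial epithelial/dermal fibroblast co-cultures, 24 hours post-dosing, with DMSO as baseline; parallel sulforhodamine B staining (560 nm) tracks overt cytotoxicity.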

[11] = read-out: Matrix Metallopeptidase 3 (MMP3), MMP3 (gene 4314); assay: BSK_BF4T_MMP3: BioMAP Diversity Plus: BF4T Assay for Matrix Metallopeptidase 3 (MMP3) Biomarker Activity (AID 2284271); conditions: primary human bronchial epithelial cells with fibroblasts
Summary of the method: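 MMP-3 level read by ELISA after 24 h chemical exposure of bronchial epithelial cell/dermal fibroblast co-cultures, fitted upward relative to DMSO. Parallel cultures stained with 0.1% SRB after TCA fixation gauge overt cytotoxicity.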

[12] = read-out: Tissue plasminogen activator (tPA), PLAT (gene 5327); assay: BSK_BF4T_tPA: BioMAP Diversity Plus: BF4T Assay for Tissue plasminogen activator (tPA) Biomarker Activity (AID 2284272); conditions: primary human bronchial epithelial cells with fibroblasts
Summary of the method: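 tPA level quantified by ELISA at 24 h post-treatment in bronchial epithelial/dermal fibroblast co-cultures, gain of signal scored against DMSO baseline. Parallel cultures stained with 0.1% SRB (560 nm) to flag overt cytotoxicity.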

[13] = read-out: Plasminogen Activator Inhibitor-1 (PAI1), SERPINE1 (gene 5054); assay: BSK_BF4T_PAI1: BioMAP Diversity Plus: BF4T Assay for Plasminogen Activator Inhibitor-1 (PAI1) Biomarker Activity (AID 2284273); conditions: primary human bronchial epithelial cells with fibroblasts
Summary of the method: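 PAI-1 levels quantified by ELISA 24 h post-dosing in bronchial epithelial cell plus dermal fibroblast cultures. Signal gain referenced to DMSO baseline. Sulforhodamine B total-protein staining of parallel wells checked cytotoxicity.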

[14] = BSK_BF4T_SRB: Viability Assessment in the BioMAP Diversity Plus: BF4T Assay (AID 2284274); conditions: primary human bronchial epithelial cells with fibroblasts
Summary of the method: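 Cytotoxicity measured as total protein: cells fixed with 10% TCA, stained with 0.1% SRB, read at 560 nm. Bronchial epithelial/dermal fibroblast co-culture, 24 h after dosing, with positive-direction fitting relative to DMSO.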

[15] = read-out: urokinase Plasminogen Activator (uPA), PLAU (gene 5328); assay: BSK_BF4T_uPA: BioMAP Diversity Plus: BF4T Assay for urokinase Plasminogen Activator (uPA) Biomarker Activity (AID 2284275); conditions: primary human bronchial epithelial cells with fibroblasts
Summary of the method: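 uPA levels measured by ELISA at 24 hours in BF4T cultures (bronchial epithelial cells plus dermal fibroblasts) and compared with DMSO; cytotoxicity tracked in parallel cultures by sulforhodamine B staining.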

[16] = read-out: Matrix Metallopeptidase 9 (MMP9), MMP9 (gene 4318); assay: BSK_BF4T_MMP9: BioMAP Diversity Plus: BF4T Assay for Matrix Metallopeptidase 9 (MMP9) Biomarker Activity (AID 2284276); conditions: primary human bronchial epithelial cells with fibroblasts
Summary of the method: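 MMP-9 levels were measured by ELISA after 24 h exposure of bronchial epithelial cell/dermal fibroblast co-cultures, with DMSO as baseline. Parallel cultures were stained with 0.1% SRB after TCA fixation, read at 560 nm, to flag overt cytotoxicity.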

Measured: AC50

Cn1cnc([N+](=O)[O-])c1Sc1ncnc2nc[nH]c12
inactive: CD69, CD69 (gene 969) | [1] | [2] | [3] | [4] | CD90, THY1 (gene 7070) | [5] | [6] | Decorin, DCN (gene 1634) | KRT18 (gene 3875) | [7] | [8] | [9] | [10] | [11] | [12] | [13] | [14] | [15] | [16]
active: [12] 7.93 µM
